Consider 53 compounds from ChEMBL document CHEMBL4513216, “Probing the Open Global Health Chemical Diversity Library for Multistage-Active Starting Points for Next-Generation Antimalarials” (ACS Infect Dis, 2020).

About 8,600 (12%) of roughly 69,000 compounds showed an effect of 50% or more. The full list was thinned out, with strong results kept by preference.

For this test, the system named is Plasmodium berghei. As to the kind of experiment: Screen against P. berghei liver stage (PbLuc), transformed with Luciferase, at 10uM. The format is functional, HepG2. The settings on record: tested at 10 uM.
As to `c1cc(-c2nnn3c2COC(CNCC2CCOCC2)C3)ccn1` (stereo not drawn), the INHIBITION is 28.2%. Next, `CN1CCN(S(=O)(=O)c2ccccc2)Cc2cccnc21`: 14.9%; `CCS(=O)(=O)N1Cc2nccn2CC(Cn2cccn2)C1` (stereo not drawn): 37.5%. Take `Fc1ccc(CN2CCC3(CCCN(c4nncs4)C3)C2)cc1` (stereo not drawn): the INHIBITION was found to be -11.6%. As to `O=C(CN1CCCC1c1noc(C2CC2)n1)N1CCc2ccccc21` (stereo not drawn), the INHIBITION is given as 7.08%. Next, `CCc1nc(N)sc1C(=O)N1CCCC(CCc2ccccc2C)C1` (stereo not drawn): 55.3%; `COc1cccc(CN2CCCC2c2cccc(F)c2)c1OC` (stereo not drawn): 1.45%; `Cn1cc2ncn(C3CCN(c4ccccc4F)CC3)c(=O)c2n1`: -6.03%.

As to `CCN1CC2(CCC1=O)CCN(C(=O)c1cn3cccnc3n1)CC2`, the INHIBITION is -13.6%. With `CN(C)C(=O)N1CCN(c2ccc3ccc(C(=O)NC4CC4)cn23)CC1`, the INHIBITION is on record as -14.7%. The result for `COc1c(CNC2CCOc3c(F)cccc32)c(C)nn1C` (stereo not drawn) reads 20%. Regarding `COc1cccc(-c2nccc(C3CCCN3C)n2)c1` (stereo not drawn), the INHIBITION worked out at 21.1%. In the case of `N#Cc1cccnc1NCc1ccc(S(=O)(=O)NC2CC2)cc1`, the INHIBITION stood at -15.2%. For the compound `Cc1cccc(S(=O)(=O)N2C[C@@H]3C[C@@H](c4nc(C)no4)O[C@@H]3C2)c1`, the INHIBITION was 49.4%. Turning to `O=C(NCCc1ccn(-c2ccccc2)n1)N1CCCC(O)C1` (stereo not drawn), the INHIBITION was -16%. The result for `CC(c1ccc(F)cc1F)N1CCN(CCC(=O)NC(N)=O)CC1` (stereo not drawn) reads -8%; that for `O=S(=O)(c1cccnc1)N1CCN(Cc2nc(-c3ccco3)cs2)CC1`, 33.4%; that for `c1ccc2c(c1)CC(N1CCCN(Cc3cccc4nonc34)CC1)C2`, 49%. Turning to `O=C1NC2(CCN(C(=O)Cc3ccsc3)CC2)CC1c1ccccc1` (stereo not drawn), the INHIBITION is on record as -4.88%. Consider `Cc1nn(C)c2cnn(Cc3ccc(C(=O)NCC4CC4)o3)c12`, for which the INHIBITION was 38.3%. The result for `O=C(C1CC=CC1)N1CC[C@@H]2O[C@H](COCC3CCOCC3)CC[C@@H]21` reads 21.6%; that for `COc1cc(Oc2ccc(C(F)(F)F)cn2)ccc1CN1CCCC1`, 91.5%; that for `Cc1ccc(CN(C)C(=O)c2scnc2C)cc1`, -11.19%. With `Cc1csc(CN2CCC[C@]3(C[C@H](Oc4ccccn4)CO3)C2)n1`, the INHIBITION came out at 35.1%. As to `CC(=O)Nc1ncc(S(=O)(=O)N2CCCC(C)C2)s1` (stereo not drawn), the INHIBITION is on record as 40.2%.

`CC(C)NC(=O)C(NC(=O)N1CCN(c2ccc(Cl)cc2)CC1)C(C)C` (stereo not drawn): the INHIBITION came to -9.39%. For the compound `O=C(NCC1(Sc2ccccc2)CC1)c1c[nH]nn1`, the INHIBITION is given as 20.8%. Turning to `Cc1nc(N2CCC(O)(c3ccccc3)CC2)c2c(C)nn(C)c2n1`, the INHIBITION is given as 28.4%. `Cc1cc2nc(SCC(=O)N3CCCC3)n(C(C)C)c(=O)c2[nH]1`: the INHIBITION is -19.7%. In the case of `O=C(Nc1cc(C(F)(F)F)c[nH]c1=O)C1CCCCN1` (stereo not drawn), the INHIBITION is reported as -5.51%. Take `O=C(CCn1cnc2ccccc21)N1CCN2CCCCC2C1` (stereo not drawn): the INHIBITION came out at 40.1%. With `Cc1noc([C@@]23CCO[C@@H]2CCN(C(=O)c2cc(C)on2)C3)n1`, the INHIBITION turned out to be 61.9%. The result for `COc1ccccc1OC1CCN(c2ccncc2)CC1` reads -2.93%.

For `CS(=O)(=O)N1CCc2c(cccc2NC(=O)CC(F)(F)F)C1`, the INHIBITION was determined as 0.79%. On to `Cn1nc(C2CCCN(Cc3ccc(F)cc3)C2)c2nccnc21` (stereo not drawn), for which the INHIBITION was found to be 43.6%. Next, `CCc1c(C)nc(-n2nc(-c3cccs3)cc2N)[nH]c1=O`: -90.8%; `COc1ccc(OC)c(C2CCN(C(=O)C3CCOCC3)C2)c1` (stereo not drawn): 50.1%. As for `CN(C)c1ccc(CNC2=NCCCN2)cc1`, the INHIBITION is reported as 75.8%. Take `CCC1=N[C@@]2(CC[C@@H]3CN(C(=O)NCC4CCCCC4)C[C@@H]32)C(=O)N1`: the INHIBITION came out at 47.4%. Consider `Cc1cc(CN2CCN(C(=O)NC(C)c3cccnc3)CC2)no1` (stereo not drawn), for which the INHIBITION turned out to be 7.15%. Take `CC(C)NC(=O)N1CCC(c2nnc3n2CCNC3)CC1`: the INHIBITION worked out at 59.8%. On to `COc1ccccc1CC(=O)N1CCC(OCc2cccnc2)CC1`, for which the INHIBITION was -37.2%.

On to `CNC(=O)C1CN(C)CCN(CCCOc2ccccc2F)C1` (stereo not drawn), for which the INHIBITION turned out to be 8.72%. For `CCC(=O)NCC(=O)NC(C)c1sc(-c2ccccc2F)nc1C` (stereo not drawn), the INHIBITION was -2.94%. Consider `Cc1nc(C)n(CC2CCCN(CC(=O)Nc3cccnc3)C2)n1` (stereo not drawn), for which the INHIBITION was 57.2%. Next, `COc1ccc(C(C)N2CCC(C(=O)NC3CC3)CC2)cc1Cl` (stereo not drawn): 41.5%; `CCc1noc(C(C)N(C)CC(=O)Nc2ccc(Cl)c(C(F)(F)F)c2)n1` (stereo not drawn): 90.2%; `Cn1ccnc1CN1CC[C@H](O)[C@@H](n2ccc(=O)[nH]c2=O)CC1`: 22%. For `CCN(CC)C(=O)NCCc1ccn(-c2ccccc2)n1`, the INHIBITION is on record as 7.67%. Take `Cc1ncc(C)c(N2CCCC(CO)(Cc3cccc(Cl)c3)C2)n1` (stereo not drawn): the INHIBITION turned out to be 86.8%. As for `Fc1cnc(N2CC[C@@H]3O[C@@H](COCc4ccccn4)CC[C@@H]32)nc1`, the INHIBITION is reported as 18.5%. The result for `CCC(=O)N1CCN(C(=O)c2cn3ccsc3n2)[C@H]2CS(=O)(=O)C[C@H]21` reads 14.9%. Next, `Cn1nnnc1SCC(=O)N1CCN(C(=O)C2CC2c2cccs2)CC1` (stereo not drawn): -40.4%.
